Records with an inconclusive call do not appear. Calls of active or inactive are those of the source. Calls come from the whole dose curve; as a rule, active = well fitted curve in the direction sought with a large enough effect; inconclusive = small, poorly fitted or top-dose-only effect, or another doubt; inactive = no such curve, though single readings can be large; an effect the other way counts as inactive or inconclusive.
Legend:
[1] = qHTS to identify inhibitors of the type 1 interferon - major histocompatibility complex class I in skeletal muscle: primary screen against the NCATS Pharmaceutical Collection (AID 1347407);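 note: luminescence of HiBiT knocked into endogenous HLA-B as interferon-induced MHC class I level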
How it was run: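 A qHTS format is used: 8-point, 1:5 compound series with 46 uM top final concentration, applied alongside 4 ng/ml IFN-beta to HLA-B*08:01-HiBiT knock-in myoblasts. Luminescence is measured after 24 h treatment.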

[2] = qHTS to identify inhibitors of the type 1 interferon - major histocompatibility complex class I in skeletal muscle: primary screen against the NCATS Mechanism Interrogation Plate v5.0 (MIPE) Libary (AID 1347411); note: nearly all actives have a fitted effect of over 65% in size
How it was run: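 HLA-B HiBit myoblasts, dexamethasone-free medium + 4 ng/ml IFN-b, 24 h compound, 11-pt 1:3 from 46 uM final. Readout: Nano-Glo HiBiT lytic luminescence after 10 min lysis, RT.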

[3] = target: Protein phosphatase 1D (Homo sapiens) (UniProt O15297); test: RapidFire Mass Spectrometry qHTS Assay for Modulators of WT P53-Induced Phosphatase 1 (WIP1) (AID 1347424);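 note: amount of dephosphorylated VEPPL-S-QETFS peptide product formed by WIP1; series mostly up to about 63 µM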
Chain of Protein phosphatase 1D (Homo sapiens) (O15297 whole entry, looked up): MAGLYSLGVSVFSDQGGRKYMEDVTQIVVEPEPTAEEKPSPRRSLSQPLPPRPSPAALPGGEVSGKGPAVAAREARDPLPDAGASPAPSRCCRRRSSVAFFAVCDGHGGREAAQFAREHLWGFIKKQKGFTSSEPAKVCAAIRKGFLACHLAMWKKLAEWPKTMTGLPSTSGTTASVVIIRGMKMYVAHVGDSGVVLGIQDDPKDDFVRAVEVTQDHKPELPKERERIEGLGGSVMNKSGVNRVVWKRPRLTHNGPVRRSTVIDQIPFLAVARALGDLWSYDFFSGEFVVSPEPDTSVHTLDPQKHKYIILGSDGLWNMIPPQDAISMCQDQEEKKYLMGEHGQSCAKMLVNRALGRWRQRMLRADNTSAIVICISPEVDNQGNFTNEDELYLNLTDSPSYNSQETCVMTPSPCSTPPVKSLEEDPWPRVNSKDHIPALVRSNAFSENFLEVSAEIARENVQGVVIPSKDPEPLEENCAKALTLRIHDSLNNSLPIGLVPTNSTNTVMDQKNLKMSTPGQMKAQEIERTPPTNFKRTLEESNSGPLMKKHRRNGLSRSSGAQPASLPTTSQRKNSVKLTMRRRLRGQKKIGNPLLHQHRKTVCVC
How it was run: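 RapidFire mass spectrometry measured dephosphorylated peptide after 5 min room-temperature reaction of 2 uM VEPPL-pS-QETFS with 10 nM WIP1 (50 mM Tris-HCl pH 7.5, 30 mM MgCl2, 0.1 mM EGTA, BSA), following 1 hr compound preincubation; 1 uM isotope-labelled product standard.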

[4] = target: Protein phosphatase 1D (Homo sapiens) (UniProt O15297); test: Rhodamine-PBP qHTS Assay for Modulators of WT P53-Induced Phosphatase 1 (WIP1) (AID 1347425)
How it was run: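 Read-out: Rhodamine-PBP fluorescence (ex 525/em 598 nm) for released Pi, read each minute for 11 min after adding 10 uM VEPPL-pS-QETFS; signal taken as f1 minus pre-substrate f0. Enzyme 5 nM WIP1 with 1 hr room-temperature compound preincubation.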

[5] = Primary qHTS for inhibitors of La Crosse Virus (LACV) - induced cell death in SH-SY5Y cells (AID 1508616);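 note: top concentration of the series differs between compounds; higher means more rescue of cells from virus-induced death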
How it was run: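 Cytopathicity rescue screen: compounds pinned onto SH-SY5Y cells, which are then infected with LACV (MOI 0.01) and held 6 days at 37C. Percent activity is scaled between infected DMSO control and uninfected DMSO control.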

[6] = target: Calcium and integrin-binding protein 1 (Homo sapiens) (UniProt Q99828); test: Primary qHTS for Identification of Calcium Integrin Binding Protein 1 (CIB1) Competitor (AID 1508620);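 note: GST tagged CIB1 binding a fluorescein labelled alphaIIb integrin peptide tracer; top concentration of the series differs between compounds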
Chain of Calcium and integrin-binding protein 1 (Homo sapiens) (Q99828 whole entry, looked up): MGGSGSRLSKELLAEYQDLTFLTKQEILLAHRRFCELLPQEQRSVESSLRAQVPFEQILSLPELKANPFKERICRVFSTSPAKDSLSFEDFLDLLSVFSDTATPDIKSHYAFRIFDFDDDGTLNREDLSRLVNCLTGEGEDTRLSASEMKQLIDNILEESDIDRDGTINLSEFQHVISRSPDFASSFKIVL
How it was run: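 CIB1-GST (1 uM final) and compound incubated 15 min at room temperature before adding FITC-alphaIIb peptide tracer (100 nM final). Competition for binding read by fluorescence polarization (ex 480, em 540) after another 15 min at room temperature.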

[7] = target: Calcium and integrin-binding protein 1 (Homo sapiens) (UniProt Q99828); test: Confirmatory qHTS for Identification of Calcium Integrin Binding Protein 1 (CIB1) Competitor (AID 1508617); note: nearly all actives have a fitted effect of over 65% in size
How it was run: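 Fluorescence polarization competition: CIB1-GST (1 uM final) in 5 mM HEPES pH 7.4, 125 mM NaCl, 5 mM CaCl2, 0.01% Tween20 preincubated 15 min RT with compound (up to 114 uM), then FITC-alphaIIb peptide (100 nM) added, 15 min RT.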

Measured: Potency

C#C[C@]1(O)CC[C@H]2[C@@H]3CCC4=CC(=O)CC[C@@H]4[C@H]3CC[C@@]21CC
not listed: [7]
inactive: all other assays above

O=C(N/N=C/c1ccc([N+](=O)[O-])o1)c1ccc(O)cc1
inactive: [1] | [3] | [4] | [5]

CN1CCc2cccc3c2[C@H]1Cc1ccc(O)c(O)c1-3
inactive: [7]

CC(C)NCC(O)c1ccc2ccccc2c1 (stereo unspecified)
not listed: [2] | [7]
inactive: all other assays above

CC(=O)N[C@@H](CCC(=O)O)C(=O)O
not listed: [2] | [7]
inactive: all other assays above

Cc1cn([C@H]2C[C@H](F)[C@@H](CO)O2)c(=O)[nH]c1=O
not listed: [2] | [7]
inactive: all other assays above

Cc1cc(C)cc(OCC2CNC(=O)O2)c1 (stereo unspecified)
not listed: [2] | [7]
inactive: all other assays above

CC(C)(C)NC[C@H](O)COc1cccc2c1CCCC2=O
not listed: [2] | [7]
inactive: all other assays above

CCOC(=O)c1c(N)sc2c1CCN(Cc1ccccc1)C2
not listed: [2] | [7]
inactive: all other assays above

O=[N+]([O-])c1cccc(S(=O)(=O)NCCNS(=O)(=O)c2cccc([N+](=O)[O-])c2)c1
not listed: [2] | [7]
inactive: all other assays above

CC(=O)NO
not listed: [2] | [7]
inactive: all other assays above

COc1cc(C(=O)N2CCCCCCC2)cc(OC)c1OC
not listed: [2] | [7]
inactive: all other assays above

c1ccc(CC2=NCCN2)cc1
not listed: [2] | [7]
inactive: all other assays above

CCN(CC)CCNC(=O)COc1ccc(OC)cc1
not listed: [2] | [7]
inactive: all other assays above

Cc1ncc(CO)c(C=O)c1O
not listed: [2] | [7]
inactive: all other assays above

CCCCC(CC)CN1CN(CC(CC)CCCC)CC(C)(N)C1 (stereo unspecified)
not listed: [2] | [7]
inactive: all other assays above

Cc1ccc(S(=O)(=O)NC(=O)NC2CCCC2)cc1
not listed: [2] | [7]
inactive: all other assays above

CC1CCc2c(N3CCC(O)CC3)c(F)cc3c(=O)c(C(=O)O)cn1c23 (stereo unspecified)
not listed: [2] | [7]
inactive: all other assays above

CC(C)Cn1cnc2c1c(=O)n(C)c(=O)n2C
not listed: [2] | [7]
inactive: all other assays above

CO[C@H]1C=CO[C@@]2(C)Oc3c(C)c(O)c4c(O)c(c(/C=N/N5CCN(C)CC5)c(O)c4c3C2=O)NC(=O)/C(C)=C\C=C[C@H](C)[C@H](O)[C@@H](C)[C@@H](O)[C@@H](C)[C@H](OC(C)=O)[C@@H]1C
not listed: [2] | [7]
inactive: all other assays above

C[C@@H](O)[C@H]1C(=O)N2C(C(=O)O)=C([C@H]3CCCO3)S[C@H]12
not listed: [2] | [7]
inactive: all other assays above

COc1ccc(CN(CCN(C)C)c2ncccn2)cc1
not listed: [2] | [7]
inactive: all other assays above

CCCCc1cc2ccccc2c(OCCN(C)C)n1
not listed: [2] | [7]
inactive: all other assays above

NC1CCN(c2nc3c(cc2F)c(=O)c(C(=O)O)cn3-c2ccc(F)cc2F)C1 (stereo unspecified)
not listed: [2] | [7]
inactive: all other assays above

CCOCCn1c(N2CCCN(C)CC2)nc2ccccc21
not listed: [2] | [7]
inactive: all other assays above

Cc1nc(-c2ccc(Cl)cc2)oc1COC(C)(C)C(=O)O
not listed: [2] | [7]
inactive: all other assays above

O=C1C(O)=C(O)C(=O)C(O)=C1O
not listed: [2] | [7]
inactive: all other assays above

CN1CCC(OC(c2ccccc2)c2ccccc2)CC1
not listed: [2] | [7]
inactive: all other assays above

COc1ccc(C(Cl)=C(c2ccc(OC)cc2)c2ccc(OC)cc2)cc1
not listed: [2] | [7]
inactive: all other assays above

CC(=O)Oc1ccc(C)cc1
not listed: [2] | [7]
inactive: all other assays above

C[C@@H](O)[C@H]1C(=O)N2C(C(=O)O)=C(S[C@@H]3CN[C@H](CNS(N)(=O)=O)C3)[C@H](C)[C@H]12
not listed: [2] | [7]
inactive: all other assays above

O=C(O)CCc1nc2ccccc2[nH]1
not listed: [2] | [7]
inactive: all other assays above

O=C(Oc1cccc2cccnc12)c1ccccc1
not listed: [2] | [7]
inactive: all other assays above

N#C/C(=C1\SCC(c2ccccc2Cl)S1)n1ccnc1 (stereo unspecified)
not listed: [2] | [7]
inactive: all other assays above

CN1CCN(C2=Nc3ccccc3Sc3ccc(Cl)cc32)CC1
not listed: [2] | [7]
inactive: all other assays above
